Screens from PubChem BioAssay.
Rows were chosen to be rich in hits. Some 4.2% of all compounds tested hit in one or more screens of this group.
TRPV1 ag – HTS Assay for Compounds that Act as Agonists of the Vanilloid Receptor 1 | activation, % at 8.33 µM | 320,000 tested, 0.19% active | TRPV1-expressing cells, Fluo-8 calcium influx, agonist mode | Transient receptor potential cation channel subfamily V member 1 (Homo sapiens), Q8NER1; in the data active means activation above about 80%; inconclusive means between about 30% and that limit
Target sequence (Q8NER1 whole entry, looked up): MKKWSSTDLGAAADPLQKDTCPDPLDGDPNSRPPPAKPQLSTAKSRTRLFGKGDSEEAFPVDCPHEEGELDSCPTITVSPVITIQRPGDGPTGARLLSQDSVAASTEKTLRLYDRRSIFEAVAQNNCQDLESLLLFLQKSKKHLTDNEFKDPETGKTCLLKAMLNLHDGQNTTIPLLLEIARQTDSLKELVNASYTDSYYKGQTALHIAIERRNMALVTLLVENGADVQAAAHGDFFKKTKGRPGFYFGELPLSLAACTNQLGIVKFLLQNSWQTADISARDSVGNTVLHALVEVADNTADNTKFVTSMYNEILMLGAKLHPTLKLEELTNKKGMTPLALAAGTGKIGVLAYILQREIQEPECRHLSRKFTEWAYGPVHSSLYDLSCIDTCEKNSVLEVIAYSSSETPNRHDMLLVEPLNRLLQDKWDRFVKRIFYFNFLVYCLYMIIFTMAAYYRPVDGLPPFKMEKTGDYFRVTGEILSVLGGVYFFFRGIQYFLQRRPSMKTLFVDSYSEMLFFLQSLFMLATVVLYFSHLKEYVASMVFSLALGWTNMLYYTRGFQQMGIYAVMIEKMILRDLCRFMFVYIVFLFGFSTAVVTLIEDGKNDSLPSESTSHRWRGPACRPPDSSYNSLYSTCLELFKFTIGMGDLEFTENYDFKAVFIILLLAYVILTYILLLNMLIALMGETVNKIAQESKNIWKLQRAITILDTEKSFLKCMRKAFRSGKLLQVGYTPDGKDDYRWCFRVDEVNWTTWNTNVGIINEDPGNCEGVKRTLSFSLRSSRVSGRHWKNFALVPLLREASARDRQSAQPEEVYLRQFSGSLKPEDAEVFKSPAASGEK
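TRPV1-expressing cells were cultured overnight at 35.5C and loaded with Fluo-8 calcium dye for 40 to 90 min at room temperature. After a 10 s baseline, compound was added and calcium influx was read kinetically for 3 min (ex 480/em 520 nm).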
D1 potentiator – Potentiators of Human D1 Dopamine Receptor: qHTS | D(1A) dopamine receptor (Homo sapiens), P21728 | HEK293 TREx D1 cells, calcium flux, dopamine EC20 potentiation | potentiation, % at 10 µM | 360,000 tested, 0.036% active | AID 504651, 2011; in the data active means potentiation above about 30%
D1 antagonist – Antagonist of Human D 1 Dopamine Receptor: qHTS | D(1A) dopamine receptor (Homo sapiens), P21728 | HEK293 TREx D1 cells, calcium flux, dopamine EC80; hits give low values | activity change, negative = inhibition, % at 10 µM | 360,000 tested, 3.2% active | AID 504652, 2011; in the data active means activity change below about -30%
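Kinetic fluorescence of a calcium dye serves as the read-out. D1-expressing Hek293 Trex cells, induced overnight at 30 C, are exposed to compound for 180 s before an EC80 dopamine addition, then read 180 s further.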
D1 ag – Allosteric Agonists of the Human D1 Dopamine Receptor: qHTS; activation, % at 2 µM; 360,000 tested, 1% active; AID 504660, 2011; HEK293 T-REx D1 cells, calcium flux, agonist mode; D(1A) dopamine receptor (Homo sapiens), P21728; in the data active means activation above about 30%
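Tetracycline-induced HEK293 TREx D1 cells, force-coupled to calcium signalling, were dye-loaded with a no-wash calcium kit. Compound was pin-added after a 10 s baseline. Fluorescence was read kinetically at 1 cycle/s for 180 s, with calcium rises flagged as agonism.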
TRPV1 potentiator – HTS Assay for Compounds that Act as Potentiators of the Vanilloid Receptor 1; AID 540277, 2011; TRPV1-expressing cells, Fluo-8 calcium influx, capsaicin EC20 potentiation; 320,000 tested, 0.02% active; potentiation, % at 8.33 µM; in the data active means potentiation above about 80%; inconclusive means between about 30% and that limit
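Cells expressing TRPV1 were dye-loaded with Fluo-8 and read kinetically: 10 s baseline, 3 min after compound (agonist portion), then 2 min after EC20 capsaicin (allosteric enhancer portion). Calcium-bound dye fluorescence at 480/520 nm.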
Of the large screens only hits and unclear results are named; the others gave an inactive call.

CCc1ccc(NC(=O)Nc2cccc(OC)c2)cc1	TRPV1 ag inconclusive, D1 antagonist -31.4
CCOCCc1nn2c(=O)cc(COC(=O)c3ccccc3OC)nc2s1	D1 antagonist -32 (no result: TRPV1 ag, TRPV1 potentiator)
CCN(CC)c1ccc2cc(-c3nnc(Nc4ccc(C)cc4)s3)c(=O)oc2c1	TRPV1 ag inconclusive, D1 antagonist -59.9, D1 ag 420.8
Cc1ccc(NS(=O)(=O)c2ccc(-c3cc(C)no3)cc2)c(Br)c1	none (no result: TRPV1 ag, TRPV1 potentiator)
Cc1cc(NC(=O)CSc2ccccc2)no1	none
N#CCC(=O)N1CC2(CC(c3cccc(NC(=O)COc4ccc(Cl)cc4)c3)=NO2)C[C@@H]1C(N)=O (stereo not given in full)	D1 antagonist -41.4
N#CC1(c2ccc(NC(=O)c3ccccc3)cc2)CCCC1	TRPV1 ag inconclusive
Cc1cccc(C)c1OCCCCn1c(C2CC(=O)N(c3ccc(F)cc3)C2)nc2ccccc21 (stereo not given)	D1 ag 36 (no result: TRPV1 ag, TRPV1 potentiator)
COc1cccc(/C=C2\Sc3ccc(C(=O)NCc4cccnc4)cc3N(C)C2=O)c1	TRPV1 ag inconclusive
CCN(CC)c1ccc2cc(C#N)c(=O)oc2c1	D1 ag 31.9
O=C(CCCCn1c(=O)c2ccccc2n(Cc2cccc(Cl)c2)c1=O)NCc1ccc2c(c1)OCO2	none (no result: TRPV1 ag, TRPV1 potentiator)
O=C(CN1CCN(S(=O)(=O)N2CCCCC2)CC1)Nc1cc(Cl)cc(Cl)c1	none
Cc1cc(C)c2nc3sc(C(=O)N4CCOCC4)c(N)c3cc2c1	TRPV1 ag inconclusive, D1 ag 38
NC(=O)C1(N2CCCCC2)CCN(C(=O)Nc2ccc(Cl)c(Cl)c2)CC1	none (no result: TRPV1 ag, TRPV1 potentiator)
O=C(Nc1ccccc1F)c1ccc(O)c2ncccc12	none (no result: TRPV1 ag, TRPV1 potentiator)
COc1cccc(C(=O)Nc2ccccc2-c2ccccc2)c1	none
CC(C)OC(=O)CSc1nnc(-c2cnccn2)n1C	D1 antagonist -34.8, TRPV1 potentiator inconclusive
COc1cccc(C(=O)Cn2c(=O)n(CCC(=O)NCC3CCCO3)c(=O)c3cc(OC)c(OC)cc32)c1 (stereo not given)	none
CC1=C(C(=O)OC(C)C)C(c2cccs2)C(C(=O)OC(C)C)=C(C)N1	D1 antagonist -32.2
CCCC[C@]12Cc3cc(C#N)ccc3C(O1)c1c(cc(C)n(-c3ccccc3)c1=O)O2	none
COc1ccccc1NS(=O)(=O)c1ccc(C)c(C(=O)NC2CCN(Cc3ccccc3)CC2)c1	TRPV1 potentiator inconclusive
Cc1nn(-c2ccccc2)c(/N=C/c2ccc(O)cc2)c1-c1ccccc1	D1 antagonist -44
CCOc1ccc(S(=O)(=O)N2CCC(n3c(C)nc4cccnc43)CC2)cc1	D1 ag 34 (no result: TRPV1 ag, TRPV1 potentiator)
Cc1ccc(SCC(=O)OCC(=O)N(C)CC(=O)Nc2ccc(F)cc2)cc1C	D1 ag 53
COc1ccc(CSC(=N)N)cc1[N+](=O)[O-]	none
CO/N=C(\Cn1ncc(N2CCCC2)c(Cl)c1=O)c1ccc(Cl)cc1	D1 antagonist -46.1
O=C(c1cccc(F)c1)N1CCN(c2cccc(Cl)c2)CC1	none
O=C(NN=C1CCCCC1)NC1CCCCC1	D1 antagonist -85
COc1ccc(C)cc1NC(=O)c1oc2ccc(S(=O)(=O)N3CCC4(CC3)OCCO4)cc2c1C	none (no result: TRPV1 ag, TRPV1 potentiator)
CC(=O)c1c(C)[nH]c(C(=O)Nc2cccc(C(F)(F)F)c2)c1C	D1 antagonist -33
O=C(O)c1cc(-c2ccc(Cl)s2)nc2ccccc12	none
CCCCn1c(O)c(/C=C/C=C/C=Nc2ccccc2)sc1=S	D1 antagonist -31
CCc1ccc(CNC(=O)c2ccc3nc(SCc4ccc(F)cc4)n(C)c3c2)cc1	D1 ag 40 (no result: TRPV1 ag, TRPV1 potentiator)
Cc1c(-c2cccc(NC(=O)c3ccc(F)c(F)c3)c2)nc2ncccn12	D1 antagonist -36 (no result: TRPV1 ag, TRPV1 potentiator)
Cc1[nH]c2ccccc2c1/C=C/C(=O)c1ccccc1	D1 ag 41.3
CCOc1ccc(NC(=O)CN2C(=O)C(c3ccccc3)=NC23CCCCCC3)cc1	none (no result: TRPV1 ag, TRPV1 potentiator)
CC(=O)c1cccc(Nc2cc(C)nc3c(C)cccc23)c1	D1 antagonist -66
